# In PubChem BioAssay AID588727 (Southern Research Specialized Biocontainment Screening …, 2011):
# In all, about 350,000 compounds went through this assay and about 450 (0.13%) were called active. How the calls were made is not given here. A selection follows. Potency and affinity values are given separately. Where a SMILES comes first, the peptide text is derived from it. The star is where a group is joined. CH2Cl = ClC*
# Test: inhibitors of VEEV TC-83 cytopathic effect, confirmation, Vero cells (AID 588727)
# Conditions: VEEV TC-83 cytopathic effect inhibition, at 20 µM
# [1] = stronger effect = higher value unless noted
# [2] = measured here: 10K pilot screen inhibition, stronger effect = higher value
structure (smiles),measurement,setting,value
CCOC(=O)N1CCN(C(=O)CCNS(=O)(=O)c2ccccc2)CC1,inhibition,[1],1.37% (inactive)
CCOC(=O)c1[nH]c(COC(=O)c2ccccc2NC(=O)c2ccco2)c(C(=O)OCC)c1C,inhibition,stronger effect = higher value,1.08% (inactive)
same,inhibition,[2],3.34%
CCCCN(C(=O)CSc1nc(CCC)cc(=O)[nH]1)c1c(N)n(Cc2ccccc2)c(=O)[nH]c1=O,inhibition,[1],0.91% (inactive)
O=c1oc(C2(O)CCCCC2)cc2ccccc12,inhibition,[1],0.11% (inactive)
O=c1oc(C2(O)CCCCC2)cc2ccc(Br)cc12,inhibition,stronger effect = higher value,0.16% (inactive)
same,inhibition,[2],1.56%
COc1ccc(OC)c(NC(=O)c2ccc3c(c2)OCO3)c1,inhibition,[1],inactive
CCCc1nc2c(s1)CCc1onc(-c3cccc([N+](=O)[O-])c3)c1-2,inhibition,[1],0.11% (inactive)
CN1CCN(c2ccc(NC(=O)c3ccc(-c4ccc(Cl)cc4)o3)cc2)CC1,inhibition,[1],10.7% (inactive)
CN1CCN(c2ccc(NC(=O)c3ccc(-c4ccc(Br)cc4)o3)cc2)CC1,inhibition,[1],9.39% (inactive)
O=C(CN(C(=O)c1csnn1)c1cccc(C(F)(F)F)c1)NCCc1ccccc1,inhibition,[1],inactive
O=[N+]([O-])c1cccc(C2=NC(c3ccccc3)CO2)c1 (stereo not drawn),inhibition,[1],0.23% (inactive)
O=[N+]([O-])c1ccc(-[n+]2c(-c3ccccc3)cc(-c3ccccc3)cc2-c2ccccc2)cc1,inhibition,[1],2.23% (inactive)
O=C1CCC(C(=O)N2CCN(c3ccc(F)cc3)CC2)CN1CC1CCCCC1 (stereo not drawn),inhibition,[1],0.83% (inactive)
Cc1onc(-c2ccccc2)c1C(=O)NNC(=S)NC(=O)c1ccc(Br)cc1,inhibition,[1],3.29% (inactive)
Cc1onc(-c2ccccc2)c1C(=O)NC(=S)NNC(=O)c1ccc(O)cc1O,inhibition,[1],12.2% (inactive)
BrC(=C\c1ccccc1)/C=N/n1cnnc1,inhibition,[1],5.75% (inactive)
Nc1nnnn1/N=C/C(Br)=C/c1ccccc1,inhibition,[1],12.1% (inactive)
Cc1ccc(-c2cc(C(F)F)n3ncc(C(=O)N4CCN(c5ccccn5)CC4)c3n2)cc1,inhibition,[1],8.27% (inactive)
O=C(NCc1ccccc1)c1ncn[nH]1,inhibition,[1],inactive
O=C(Nc1ccccc1Cl)C1CCCN(S(=O)(=O)c2ccc(-n3cnnn3)cc2)C1 (stereo not drawn),inhibition,[1],0.96% (inactive)
Cc1ncc(CN2CCCC(C(=O)Nc3ccc(-c4ccco4)cc3)C2)n1C (stereo not drawn),inhibition,[1],5.05% (inactive)
COc1cccc(-c2ccc(NC(=O)C3CCCN(Cc4cnn(C(C)C)c4)C3)cc2)c1 (stereo not drawn),inhibition,[1],21.3% (inactive)
COc1cccc(-c2ccc(NC(=O)C3CCCN(Cc4cnn(C)c4C)C3)cc2)c1 (stereo not drawn),inhibition,[1],23.7% (inactive)
Cn1cc(CN2CCC(C(=O)Nc3cccc(-c4cccc(F)c4)c3)CC2)cn1,inhibition,[1],5.64% (inactive)
Cc1ncc(CN2CCCC(C(=O)Nc3ccc(-c4cccc(F)c4)cc3)C2)cn1 (stereo not drawn),inhibition,[1],5.3% (inactive)
COc1cccc(-c2ccc(NC(=O)C3CCCN(Cc4cnc(C)s4)C3)cc2)c1 (stereo not drawn),inhibition,[1],2.02% (inactive)
COC(=O)C(O)(c1ccc(N(C)C(=O)c2ccc(Cl)c(Cl)c2)cc1)C(F)(F)F (stereo not drawn),inhibition,[1],0.88% (inactive)
CCOC(=O)c1c(S(=O)(=O)N2c3ccccc3CC2C)c(C)n(C)c1C (stereo not drawn),inhibition,[1],inactive
Cc1c(NC(=O)c2ccc(Br)s2)c(=O)n(-c2ccccc2)n1C,inhibition,[1],0.26% (inactive)
O=C(N[C@@H](Cc1ccccc1)C(=O)CCl)OCc1ccccc1,inhibition,[1],8.46% (inactive)
CC(=O)NC(CC(C)C)C(=O)NC(Cc1ccccc1)C(=O)CCl (stereo not drawn) (Ac-Leu-Phe-CH2Cl; configuration not given here),inhibition,[1],6.56% (inactive)
Cc1nc(-c2ccc(Cl)cc2)sc1C1(C)CC(c2cccc(F)c2)=NO1 (stereo not drawn),inhibition,[1],2.59% (inactive)
C[C@]12CCC(O)CC1CCC1C2CC[C@]2(C)C(c3cc(C(F)(F)F)n[nH]3)CCC12 (stereo partly drawn),inhibition,[1],inactive
CN(C)CCNC(=O)c1ccccc1-c1cc2ccccc2c(=O)o1,inhibition,[1],0.53% (inactive)
COc1cc2c(cc1NC(=O)c1cccc(F)c1)CCCC2,inhibition,[1],0.61% (inactive)
COc1ccc(C(=O)Nc2cc3c(cc2OC)CCCC3)cc1Br,inhibition,[1],1.28% (inactive)
CCOc1ccc(NC(=O)CN(C)C(=O)CCc2nc3ccccc3c(=O)[nH]2)cc1OCC,inhibition,[1],inactive
CC1(C)Cc2cccc(OCC(=O)Nc3nccs3)c2O1,inhibition,[1],7.27% (inactive)
CC1(C)Cc2cccc(OCC(=O)Nc3cccnc3)c2O1,inhibition,[1],7.7% (inactive)
CCCC(=O)C1C(=O)CC(CC(C)SCC)CC1=O (stereo not drawn),inhibition,[1],0.43% (inactive)
O=C1/C(=C/c2cccnc2)Oc2cc(OS(=O)(=O)c3ccc(F)cc3)ccc21,inhibition,[1],0.87% (inactive)
CC(=O)c1c(C)[nH]c(C(=O)NC2CCSc3ccccc32)c1C (stereo not drawn),inhibition,[1],4.81% (inactive)
CCc1c(C(=O)NC2CCCCC2)[nH]c(C)c1C(C)=O,inhibition,[1],inactive
COc1ccc(N2C(=O)CC(N3CCN(c4ccc(Cl)cc4)CC3)C2=O)cc1 (stereo not drawn),inhibition,[1],0.34% (inactive)
CCc1nnc(NC(=O)Cc2c[nH]c3ccccc23)s1,inhibition,[1],0.4% (inactive)
CCC(CC)c1nnc(NC(=O)Cc2c[nH]c3ccccc23)s1,inhibition,[1],3.52% (inactive)
Cc1cc2occ(CC(=O)Nc3nnc(C4CC4)s3)c2cc1C,inhibition,[1],0.7% (inactive)
O=C(Cc1coc2ccc3ccccc3c12)Nc1nccs1,inhibition,[1],2.66% (inactive)
CC(=O)c1cccc(N=Cc2c(O)c3ccccc3oc2=O)c1,inhibition,[1],8.95% (inactive)
Cc1[nH]c2ccccc2c1C(C[N+](=O)[O-])c1ccco1 (stereo not drawn),inhibition,[1],1.43% (inactive)
COc1cc(S(=O)(=O)N2CCN(C)CC2)c(OC)cc1Cl,inhibition,[1],inactive
O=C(CNCCO)NC12CC3CC(CC(C3)C1)C2,inhibition,[1],2.6% (inactive)
COCCC(=O)NC12CC3CC(CC(C3)C1)C2,inhibition,[1],inactive
Oc1ccc(N=Nc2n[nH]c(-c3ccc(Cl)cc3)n2)cc1,inhibition,[1],1.16% (inactive)
Oc1ccc(Cl)cc1N=Nc1ccccc1,inhibition,[1],inactive
COc1ccccc1-c1n[nH]c(=S)o1,inhibition,[1],0.85% (inactive)
CC(=O)Nc1ccc(S(=O)(=O)N2CCCc3ccccc32)cc1,inhibition,[1],inactive
COC(=O)Nc1ccc(S(=O)(=O)N2CCCc3ccccc32)cc1,inhibition,[1],inactive
O=C(O)c1ccc(Sc2ccccn2)c([N+](=O)[O-])c1,inhibition,[1],0.39% (inactive)
N/C(CS(=O)(=O)c1ccccc1)=N\OC(=O)c1ccc(F)cc1,inhibition,[1],1.85% (inactive)
c1ccc(Oc2nc(NCc3ccco3)nc(NCc3ccco3)n2)cc1,inhibition,[1],4.2% (inactive)
